# Source: the supplement of paper PMC10338343
# ± gives the standard deviation.
# Tests used:
# [1] = tested on: MILI (PIWIL2) piRISC loaded with L1MC piRNA (26 nt); assay: pre-steady-state target cleavage rate (min^-1); guide: L1MC piRNA 5'p-UAACUAAAUACUAUGCAAGCUGUAGG; higher = faster piRNA-guided slicing of the target;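 note: 1 nM active piRISC with 0.1 nM target library at 33 °C single turnover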
# Procedure, shortened: (§1)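 Three pooled Cleave-'n-Seq trials supplied the data, with k3 capped at 0.0001 min^-1. In each, […] transcribed, DNA-blocked target RNA library and 1 nM active affinity-purified piRISC with one synthetic guide reacted in HEPES–potassium acetate buffer at 33 °C for 0–8 or 0–960 min, with or without 500 nM GTSF1 partner protein. Uncleaved targets were sequenced and normalised to depth and to weakly complementary targets. A burst-and-steady-state fit provided the pre-steady-state cleavage rate.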
# [2] = tested on: EfPiwi piRISC loaded with L1MC piRNA (26 nt); assay: pre-steady-state target cleavage rate (min^-1); auxiliary factor: 500 nM Ephydatia muelleri Gtsf1; guide: L1MC piRNA 5'p-UAACUAAAUACUAUGCAAGCUGUAGG; MIWI and MILI are mouse PIWI proteins and EfPiwi is from a freshwater sponge; tags in brackets are library labels; higher = faster piRNA-guided slicing of the target
# Procedure, shortened: as §1
# [3] = auxiliary factor: 500 nM mouse GTSF1
# [4] = auxiliary factor: none (no GTSF1)
Sequence,"pre-steady-state target cleavage rate [1, 3]","pre-steady-state target cleavage rate [1, 4]",pre-steady-state target cleavage rate [2]
UCCUGGAUGAGGAUGCAUAGUAUUUAGUUA,0.103 ± 0.017,0.00665 ± 0.0021,0.00336 ± 0.0024
UCCUGCUACAGCAUGCAUAGUAUUAAGUUA,0.331 ± 0.043,0.00346 ± 0.0032,0.00828 ± 0.0024
UCCUCCUACAGCAUGCAUAGUAUUUAGUAA,0.231 ± 0.019,0.00366 ± 0.0021,0.00521 ± 0.0023
UCCUCCUACACCAUGCAUAGUAUUUAGUUA,0.243 ± 0.019,0.00814 ± 0.0024,0.145 ± 0.05
UCCUGCUACAGCUUGCAUAGUGUUUAGUUA,0.197 ± 0.02,0.00436 ± 0.0027,0.0065 ± 0.0019
UCCUGCUACACCUUGGAUAGUAUUUAGUUA,0.122 ± 0.021,0.00552 ± 0.0022,0.00538 ± 0.0021
UCCUGGAACAGCUUGCAUAGUAUUAUAGUUA,0.149 ± 0.024,0.00335 ± 0.0027,0.0399 ± 0.015
UCCUGCUUGUGCUUGCAUAGUAUUUAGUUA,0.13 ± 0.017,0.00616 ± 0.0025,0.00618 ± 0.0027
UCCUGCUACAGCUAGCAUAGUAUAUAGUUA,0.27 ± 0.03,0.00448 ± 0.0023,0.00485 ± 0.0017
UCCUGGAUGAGCUUGCAUAGUAUUUAGUAA,0.218 ± 0.019,0.00773 ± 0.0026,0.00367 ± 0.0022
UCCUGGUACAGCUUCGAUAGUAUUUAGUUA,0.187 ± 0.025,0.00848 ± 0.0025,0.00411 ± 0.0026
UCCUCUUACAGCUUGCAUAGUAUUUAGUUA,0.35 ± 0.015,0.00963 ± 0.0032,0.243 ± 0.061
UCCUGGAACAGGUUGCAUAGAAUUUAGUUA,0.0524 ± 0.011,0.0038 ± 0.002,0.00258 ± 0.0014
UCCUGGUACAGCUUGCAUAGUGUUUAGUUA,0.162 ± 0.026,0.00946 ± 0.0035,0.00794 ± 0.0028
UCCUCCUACACGUUGCAUAGUAUUUAGUAA,0.163 ± 0.022,0.00299 ± 0.0029,0.00566 ± 0.0027
UCCUGCUACAGCUUGCAUGGUAUUUAGUUA,0.334 ± 0.018,0.0121 ± 0.0029,0.0201 ± 0.0061
UCCUGCUACACCUUGCAUAGUUUUUAGUUA,0.0358 ± 0.01,0.00475 ± 0.0022,0.00395 ± 0.002
UCCUGGUACAGCUUGCAUAGUUAUUAGUUA,0.0387 ± 0.015,0.00509 ± 0.0027,0.00325 ± 0.0025
UCCUCCUACAGCAUGGAUAGUAUUUAGUUA,0.269 ± 0.014,0.00942 ± 0.0022,0.096 ± 0.023
UCCUGGAUGAGCUUGCAUAGUAUUUAGUUG [g2:g21:cont:t1G],0.186 ± 0.019,0.00606 ± 0.0029,0.0161 ± 0.0043
UCCUGGUAAAGCUUGCAUAGUAUUUAGUUA,0.183 ± 0.017,0.00996 ± 0.0023,0.00606 ± 0.002
UCCUCCUAUCAGCUUGCAUAGUAUUUAGUUA,0.322 ± 0.015,0.00786 ± 0.0023,0.0677 ± 0.018
UCCUGCAACAGCUUGCAUACUAUUUAGUUA,0.083 ± 0.011,0.00386 ± 0.002,0.0112 ± 0.0029
UCCUCCUACAGCUUGCAAAGUAUUUAGUAA,0.142 ± 0.016,0.00404 ± 0.0019,0.00609 ± 0.0029
UCCUGGUACAGCUUGCACAGUAUUUAGUUA,0.156 ± 0.013,0.0127 ± 0.0032,0.0505 ± 0.015

Sequence,"pre-steady-state target cleavage rate [1, 3]","pre-steady-state target cleavage rate [1, 4]",pre-steady-state target cleavage rate [2]
UCCUGGUACAGCAUUGCAUAGUAUUUAGUUA,0.257 ± 0.039,0.0159 ± 0.0049,0.0107 ± 0.004
UCCUGCUACAGCUUGCUUAGUAUUUAGUAA,0.119 ± 0.015,0.00316 ± 0.0023,0.00437 ± 0.0017
UCCUGGAUCAGCUUGCAUAGUAUUCAGUUA,0.179 ± 0.024,0.00376 ± 0.0025,0.00509 ± 0.0019
UCCUGGAACAGCAUGCAUAGUAUUUAGUUA,0.256 ± 0.02,0.00812 ± 0.0028,0.0466 ± 0.011
UCCUCCUACAGCUUGCUUAGUUUUUAGUUA,0.0513 ± 0.01,0.00379 ± 0.0023,0.00738 ± 0.0023
UCCUCCUACACCUUGCUUAGUAUUUAGUUA,0.193 ± 0.022,0.00665 ± 0.0019,0.00914 ± 0.0039
UCCUGGUAAGCUUGCAUAGUAUUUAGUUA,0.273 ± 0.017,0.0137 ± 0.0032,0.0168 ± 0.0044
UCCUGGAACUGCAUGCAUAGUAUUUAGUUA,0.224 ± 0.013,0.00585 ± 0.0025,0.0126 ± 0.0039
UCCUGCGACAGCUUGCAUAGUAUUUAGUUA,0.298 ± 0.016,0.00828 ± 0.0026,0.0339 ± 0.0075
UCCUGGAUCAGCUUGGAAAGUAUUUAGUUA,0.0767 ± 0.01,0.00552 ± 0.0021,0.00365 ± 0.0033
UCCUGGUACAGCUUGCAUAGUAUAAAGUUA,0.193 ± 0.046,0.00524 ± 0.0029,0.00482 ± 0.0022
UCCUCGUACAGCUUGCAUAGUAUUAAGUUA,0.214 ± 0.022,0.00547 ± 0.0019,0.00547 ± 0.0018
UCCUCCUACAGCUUGGUUAGUAUUUAGUUA,0.269 ± 0.016,0.00996 ± 0.0021,0.0149 ± 0.006
UCCUCCUACUGCUUGCAUAGUUUUUAGUUA,0.0525 ± 0.0085,0.00424 ± 0.002,0.0079 ± 0.0028
UCCUCCUUGUGCUUGCAUAGUAUUUAGUUA,0.157 ± 0.012,0.00963 ± 0.002,0.0113 ± 0.0034
UCCUCCUACAGCUUGCUUUGUAUUUAGUUA,0.18 ± 0.017,0.00401 ± 0.0023,0.0093 ± 0.0052
UCCUGGAACUCCUUGCAUAGUAUUUAGUAA,0.169 ± 0.02,0.00259 ± 0.0025,0.00371 ± 0.0017
UCCUCCUCAGCUUGCAUAGUAUUUAGUUA,0.258 ± 0.015,0.00784 ± 0.0019,0.0735 ± 0.017
UCCUCCUACAGGUUGCAUAGUAUUUAGUUA,0.264 ± 0.013,0.00924 ± 0.0019,0.0556 ± 0.013
UCCUCCAACAGCUUGCAUUGUAUUUAGUUA,0.257 ± 0.018,0.00746 ± 0.0023,0.0205 ± 0.0058
UCCUCCUACAGCUUGCUUAGUAUUUACUUA,0.179 ± 0.02,0.00341 ± 0.0022,0.00381 ± 0.003
UCCUGGAUCAACUUGCAUAGUAUUUAGUUA,0.265 ± 0.017,0.00729 ± 0.0025,0.0635 ± 0.018
UCCUGCUACAGUCUUGCAUAGUAUUUAGUUA,0.222 ± 0.021,0.00875 ± 0.0023,0.00684 ± 0.0025
UCCUGGUUCAGCUUGCAUACUAUUUAGUUA,0.0631 ± 0.011,0.00505 ± 0.0024,0.00751 ± 0.0031
UCCUCCUACAGGAAGCAUAGUAUUUAGUUA,0.292 ± 0.011,0.00603 ± 0.0024,0.0159 ± 0.0041

Sequence,"pre-steady-state target cleavage rate [1, 3]","pre-steady-state target cleavage rate [1, 4]",pre-steady-state target cleavage rate [2]
UCCUGGAUGAGCUUGCUUAGUAUUUAGUAA,0.155 ± 0.022,0.00595 ± 0.0027,0.00265 ± 0.0025
UCCUGCUACACCUUGCAUUGUAUUUAGUUA,0.151 ± 0.014,0.0123 ± 0.004,0.00323 ± 0.0025
UCCUGCUACAGCUUGCAUAGUAUUUCAGUUA,0.335 ± 0.075,0.00409 ± 0.0028,0.00522 ± 0.0019
UCCUGGAUCGAGCUUGCAUAGUAUUUAGUUA,0.201 ± 0.016,0.0122 ± 0.0026,0.0315 ± 0.0069
UCCUGGAUGAGCUAGCAUAGUAAUUAGUUA,0.131 ± 0.018,0.00472 ± 0.0025,0.00293 ± 0.0021
UCCUGGAACAGCUUGCAUAGUAUGUUAGUUA,0.243 ± 0.046,0.0048 ± 0.0027,0.00812 ± 0.0028
UCCUCCUACAGGAUGCAUAGUAUUUAGUAA,0.23 ± 0.017,0.00422 ± 0.0022,0.0119 ± 0.0048
UCCUGGUGCAGCUUGCAUAGUAUUUAGUUA,0.287 ± 0.017,0.0103 ± 0.0029,0.0864 ± 0.018
UCCUGGUACAGCUAGGAUAGUAUUUAGUUA,0.191 ± 0.026,0.00723 ± 0.0022,0.00331 ± 0.0017
UCCUGCUCCAGCUUGCAUAGUAUUUAGUUA,0.256 ± 0.017,0.00969 ± 0.0026,0.0877 ± 0.024
UCCUCGUAGAGCUUGCAUAGUAUUUAGUUA,0.266 ± 0.012,0.00554 ± 0.0023,0.0385 ± 0.0086
UCCUGCUACAGCUUGCAUAGUAUUUAUUUA,0.148 ± 0.03,0.00466 ± 0.0021,0.0055 ± 0.0037
UCCUGGAUGUGCUUGCAUAGUAUUGUAGUUA,0.0838 ± 0.018,0.0048 ± 0.0032,0.00579 ± 0.0041
UCCUGGAUCAGCUUGCAAACUAUUUAGUUA,0.0267 ± 0.0067,0.00375 ± 0.0019,0.00476 ± 0.003
UCCUGGUACAGCUUGCAAAGUAUUUAGUUA,0.11 ± 0.013,0.00987 ± 0.0024,0.0101 ± 0.0035
UCCUGGAACAGCGUUGCAUAGUAUUUAGUUA,0.203 ± 0.017,0.0103 ± 0.0025,0.0162 ± 0.0046
UCCUCCUUGAGCUUGCAUAGUAUUUAGUAA,0.217 ± 0.025,0.00389 ± 0.0017,0.00719 ± 0.0026
UCCUCCUAGAGCUUGGAUAGUAUUUAGUUA,0.217 ± 0.013,0.00594 ± 0.0019,0.0312 ± 0.0067
UCCUGCUACAGGUAGCAUAGUAUUUAGUUA,0.367 ± 0.031,0.00651 ± 0.0037,0.0207 ± 0.0042
UCCUGCUACCAGCUUGCAUAGUAUUUAGUUA,0.24 ± 0.019,0.0115 ± 0.0033,0.0199 ± 0.0059
UCCUCCUACAGCUUCCUUAGUAUUUAGUUA,0.216 ± 0.025,0.00443 ± 0.002,0.00472 ± 0.0022
UCCUGGAUCAGGUUGCAUAGUAAUUAGUUA,0.152 ± 0.015,0.00739 ± 0.0017,0.012 ± 0.005
UCCUCCUACUGCUUGCAUAGUAAUUAGUUA,0.2 ± 0.014,0.00554 ± 0.0017,0.0119 ± 0.0043
